Source: PubChem
FBW7 activator: activators of human E3 ligase FBW7; 0.13% of 650,000 active; normalized activity (activation), % at 26.1 µM; AlphaScreen FBW7–phospho-cyclin E peptide binding, activator screen; in the data active means normalized activity above about 1.9%;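 further: purified mutant Fbw7 with reduced substrate affinity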
GPR151 activ: activates the human receptor GPR151; activation, % at 11.2 µM; PathHunter beta-arrestin GPR151 cells, luminescence; 1% of 650,000 active; AID 1508602; Q8TDV0; in the data active means activation above about 4.9%
Target sequence (Q8TDV0 whole entry, looked up): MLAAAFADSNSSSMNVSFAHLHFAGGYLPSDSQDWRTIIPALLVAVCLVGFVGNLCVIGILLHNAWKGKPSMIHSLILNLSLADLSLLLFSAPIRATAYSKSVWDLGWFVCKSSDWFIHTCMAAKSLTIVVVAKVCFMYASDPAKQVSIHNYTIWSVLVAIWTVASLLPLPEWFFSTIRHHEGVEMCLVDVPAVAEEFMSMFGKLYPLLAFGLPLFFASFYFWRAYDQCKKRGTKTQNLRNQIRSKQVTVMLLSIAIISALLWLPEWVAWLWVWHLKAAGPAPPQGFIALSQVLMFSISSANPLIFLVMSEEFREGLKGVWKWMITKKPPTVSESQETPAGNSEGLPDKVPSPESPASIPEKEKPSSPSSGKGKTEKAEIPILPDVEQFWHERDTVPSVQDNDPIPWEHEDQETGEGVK
MITF inh: human MITF inhibition, primary screen. O75030. AlphaScreen MITF homodimerization, bead proximity signal. inhibition, % at 2.6 µM. 0.91% of 650,000 active. AID 1259374; in the data active means inhibition above about 50%
TEAD-YAP inh: TEAD-YAP interaction inhibition; AID 1259422; 1.4% of 640,000 active; HEK-TIYL cells, TEAD-Gal4/YAP UAS-luciferase luminescence; inhibition, % at 9.12 µM; in the data active means inhibition above about 32%
Of the large screens only hits and unclear results are named; the others gave an inactive call. Rows were chosen to be rich in hits. Some 3.5% of all compounds tested hit in one or more screens of this group.

Fc1ccc(CSc2nnnn2-c2ccc3c(c2)OCO3)c(Cl)c1	TEAD-YAP inh 51.0
N#Cc1ccsc1NC(=O)/C=C/c1ccccc1Cl	TEAD-YAP inh 64
Cc1oc(-c2ccc(Cl)cc2)nc1CS(=O)CC(=O)NC1CCCCCC1 (centres undefined)	none
c1ccc(Nc2ncnc3nc(-c4ccccc4)[nH]c23)cc1	none
COC(=O)c1ccc(N2N=C(C)/C(=C/c3ccc(OCc4ccc(Cl)cc4)c(OC)c3)C2=O)cc1	FBW7 activator 2.0
CC12CCC(C(=O)NCC(F)(F)F)(OC1=O)C2(C)C (centres undefined)	none
CC(CO)Nc1c2ccccc2nc2ccccc12 (centres undefined)	TEAD-YAP inh 38
CCn1c(-c2ccc(Cl)cc2)csc1=Nc1ccc(NC(C)=O)cc1	TEAD-YAP inh 79.6
Cc1ccc2sc(-c3ccc(NC(=O)c4ccc(Br)cc4)cc3)nc2c1	none
CCOCCCN1C(=O)C2C(C(=O)Nc3ccc(C(C)C)cc3)C3C=CC2(O3)C1C(=O)NC1CCCCC1C (centres undefined)	none
Cc1nnc(-c2cn(CC(=O)NC(C)C)c3ccccc23)o1	none
COc1cccc(C2/C(=C(/O)c3ccc(C)cc3)C(=O)C(=O)N2CCC(=O)O)c1 (centres undefined)	none
Cc1ccn(S(=O)(=O)c2c(C)c(C)cc(C)c2C)n1	none
Cc1ccc(C)c(NC(=O)CCC(=O)Nc2cc(C)ccc2C)c1	none
CC(C)N(CCNc1nc(NC2CCC(O)CC2)nc2c1ncn2-c1ccsc1)C(C)C (centres undefined)	TEAD-YAP inh 74
C/C(=N\NC(=O)c1cc(C(C)C)[nH]n1)c1ccncc1	none
CC[C@@H]1NC(=O)[C@@H]2C[C@H](NC(=O)Oc3ccc(F)cc3)CN2C1=O	none
COc1cc(OC)cc(C(=O)Nc2ccccc2C(=O)O)c1	none
CC(c1ccco1)N(C)Cc1ccc(C(N)=O)c(=O)[nH]1 (centres undefined)	none
Clc1nc(Cl)nc(Nc2ccccc2)n1	FBW7 activator 2.2
COc1ccc(C2C(C#N)=C(N)N(N(C)C)C3=C2C(=O)CCC3)cc1 (centres undefined)	none
Cc1cc(NC(=O)c2ccc3c(c2)C(=O)N(CC2CCCO2)C3=O)no1 (centres undefined)	none
COc1cc(Nc2nccn3c(-c4ccc(C)cc4)cnc23)cc(OC)c1OC	TEAD-YAP inh 46
CCCCc1ccc(-c2nc(Nc3cc(Oc4ccccc4)cc([N+](=O)[O-])c3)c3ccccc3n2)cc1	TEAD-YAP inh 50.1
c1ccc(-c2csc(Nc3nc4cc5c(cc4s3)OCO5)n2)nc1	MITF inh 62.2, TEAD-YAP inh 90.4
COc1ccc(C(=O)Nc2nc3c(cc4c5c(cccc53)CC4)s2)cc1OC	FBW7 activator 2.0
Cn1cc(C(=O)N=Nc2c(O)[nH]c3ccc(Br)cc23)ccc1=O	none
COC(=O)c1c(C)oc2ccc(NS(=O)(=O)c3ccc(C)cc3C)cc12	TEAD-YAP inh 46.2
Cc1ccc(-c2ncn(-c3ccc(Nc4ncc5ccc(-c6cnn(C)c6)cc5n4)cc3)n2)cn1	none
Nc1nccc(-c2cnc3nc(C4COc5ccc(C(=O)NCCc6cccnc6)cc5C4)[nH]c3c2)n1 (centres undefined)	none
COC(=O)c1ccc(-c2nc3cc(Cl)c(N)cc3s2)cc1	TEAD-YAP inh 47.1
CCOc1ccc2[nH]c(=O)c(CN(Cc3cccnc3)S(=O)(=O)c3ccccc3)cc2c1	TEAD-YAP inh 41
CC1=NN(c2cccc(Cl)c2)C(=O)/C1=C\c1ccc(-c2cc([N+](=O)[O-])ccc2O)o1	none
CCOC(=O)C1=C(C)N=c2s/c(=C/c3ccc(-c4ccccc4C#N)o3)c(=O)n2C1c1ccc(N(C)C)cc1 (centres undefined)	none
CCOc1ccc(C2=NN3C(C2)c2cccc(OC)c2OC3c2ccc(F)c(F)c2)cc1 (centres undefined)	none
O=C(Cc1n[nH]c(=O)c2ccccc12)NNC(=O)c1ccco1	none
Cc1ccccc1-n1c(C)nc2sc3c(c2c1=O)CCC3	none
N#Cc1c(-c2ccccc2)cc(-c2ccccc2)nc1SCc1ccc(Cl)c(Cl)c1	none
CNC(=O)c1ccc2c(c1)N=C(C)c1c(C)ccc(C)c1S2	TEAD-YAP inh 48.0
Cn1cc(-c2ccc3cnc(Nc4ccc(N5CCOCC5)cc4)nc3c2)cn1	TEAD-YAP inh 60
Brc1ccc(C2Nc3c(I)cccc3C3C=CCC32)cc1 (centres undefined)	none
Oc1ccc(CCNc2nc(Nc3ccccc3)nc3nc[nH]c23)cc1	TEAD-YAP inh 51.8
Cc1ccc(CSc2ccc(C(=O)NNC(=O)c3ccccn3)cc2[N+](=O)[O-])cc1	TEAD-YAP inh 50
Cc1ccc(C(=O)Nc2ccc(Br)cn2)cc1[N+](=O)[O-]	none
Oc1c(C(c2ccc(Br)cc2)N2CCOCC2)ccc2cccnc12 (centres undefined)	TEAD-YAP inh 73
NC(=O)c1ccc(-c2nc(Nc3ccccc3)c3ncn(-c4ccsc4)c3n2)cc1	TEAD-YAP inh 50
Clc1cncc(Cl)c1N1CCN(c2ccc(-c3cccnc3)cn2)CC1	TEAD-YAP inh 50
Cc1nc2ccccc2c2oc(C(=O)N3CCCCC3C)cc12 (centres undefined)	none
Cc1cc(C(=O)NN=C2CCN(C)CC2)c2ccccc2n1	TEAD-YAP inh 51
Nc1c(C(=O)c2ccccc2)sc2nc3c(cc12)CCCC3	TEAD-YAP inh 40
CSc1cccc(C(=O)N2CC(=O)Nc3ccccc32)c1	TEAD-YAP inh 43
O=C1NC2(CCN(S(=O)(=O)c3cccs3)CC2)Oc2ccccc21	FBW7 activator 2.0
O=[N+]([O-])c1ccc(-c2csc(N3N=C4/C(=C/c5ccc(Cl)cc5)CCCC4C3c3ccc(Cl)cc3)n2)cc1 (centres undefined)	none
COc1cc(Br)cc(C=Nc2ccc3[nH]ncc3c2)c1O	none
CCOC(=O)c1ccc(NC(=O)/C(C#N)=C/c2cccc([N+](=O)[O-])c2)cc1	none
CCOC(=O)C1(C)C=C(Nc2ccc(S(N)(=O)=O)cc2)C(=O)N1c1ccccc1 (centres undefined)	none
C/C(=N\NC(=O)c1cc(-c2ccccc2Cl)n[nH]1)c1ccc(O)cc1	none
Cc1ccc(-c2ccccc2)n1-c1ccc(O)c(C(=O)O)c1	MITF inh 78
O=C(CN1CCOCC1)N/N=C/c1c(O)ccc2ccccc12	TEAD-YAP inh 36
O=C(Nc1ccc(S(=O)(=O)c2ccc(NC(=O)c3ccncc3)cc2)cc1)c1ccncc1	none
Cc1ccc(Cc2cnc(NC(=O)COc3ccccc3)s2)cc1	TEAD-YAP inh 52
O=[N+]([O-])c1ccc(NCCNc2cccc3ccccc23)c(S(=O)(=O)N2CCCC2)c1	none
COc1ccc(Cl)cc1NC(=O)CCN1C(=O)c2ccccc2C1=O	none
Cn1nc(CC(=O)Nc2ccc(F)cc2F)c2ccccc2c1=O	TEAD-YAP inh 34.5
COc1ccc(CCNc2nc(-c3ccc(C(=O)NC4CC4)cc3)nc3c2ncn3-c2ccccc2)cc1	none
c1ccc(-c2cc(-c3ccccc3)[n+](CCc3c[nH]c4ccccc34)c(-c3ccccc3)c2)cc1	TEAD-YAP inh 70
CC1CCN(C(c2ccncc2)c2ccc3cccnc3c2O)CC1 (centres undefined)	MITF inh 89
CCc1nn2cc(-c3ccccc3)nc2s1	TEAD-YAP inh 74
Cn1nccc1Nc1nc(NC2CC2)c2ncn(-c3ccccc3)c2n1	TEAD-YAP inh 40.4
COc1ccc(CCNc2nc(Nc3ccc4ncccc4c3)ncc2C)cc1	TEAD-YAP inh 33
CCOc1ccccc1-c1cc(C(=O)N/N=C(/C)c2ccccc2)[nH]n1	TEAD-YAP inh 49.6
